Measured values published in PubChem BioAssay.
“And” between values parts separate entries of the source, which are not always exact repeats. Equal entries are not always repeated. For part of these data: Results with a measured potency or affinity are listed apart. The source made the active and inactive calls.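 Rule for the calls, unless noted: active = thallium flux through the channel raised or lowered by more than 3 SD from vehicle-only wells, actives on both sides; inactive = the rest.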

Tests used:
[1] = blockers of polyQ-driven CASP3 activation – cell-based (AID 1583); conditions: polyglutamine-induced caspase-3 activation, cell assay; stronger effect = higher value;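 tested at 10 µM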
[2] = yeast 75Q aggregation reduction – 75Q-TubU reporter (AID 1593); conditions: Yeast 75Q polyglutamine aggregation reporter
[3] = restoration of touch response, mutant HTT neurons – whole organism, C. elegans mechanosensory neurons, N-terminal huntingtin (AID 1599); conditions: C. elegans polyQ-huntingtin mechanosensory neurons, stronger effect = higher value
[4] = blockers of cytochrome c efflux from mitochondria – biochemical, purified mitochondria (AID 1603); conditions: stronger effect = lower value;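 note: mouse liver mitochondria challenged with calcium chloride; signal normalized to the plate average as 100%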
[5] = polyglutamine aggregate formation blockers (AID 1604); conditions: polyglutamine-induced protein aggregation inhibition assay; stronger effect = higher value; tested at 2.5 µM
[6] = glutamate transport activators, MN-1 cells, MN-1 cell line (AID 1612); conditions: MN-1 motor neuron cells, stronger effect = higher value;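 note: tested at 1 µM final; 0% = mean of DMSO vehicle wells on each plate; positive means more glutamate uptake than control and negative means less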
[7] = 75Q-TubH aggregate inhibition, S. cerevisiae, yeast (AID 1616); conditions: S. cerevisiae 75Q-TubH polyglutamine aggregation suppression; stronger effect = higher value
[8] = compounds altering viability of human ES cells (AID 493140; call rule not given here;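 note: cells exposed to compounds for four days before counting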); conditions: human embryonic stem cell survival screen; stronger effect = higher value
[9] = signal quenchers or enhancers, Cy5 substrate/SSB – biochemical, NIH Clinical Collection, E. coli SSB, artefact control for HCV NS3 helicase inhibitor project (AID 743268; call rule not given here); conditions: Cy5-oligo bound E. coli SSB, fluorescence interference
[10] = modulation of C. elegans fzo-1 (AID 1259413; call rule not given here;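 note: fzo-1 mutant C. elegans worms in liquid wells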); conditions: C. elegans fzo-1 modulator screen, mean read-out; stronger effect = higher value
[11] = galactose survival enhancers in mitochondrial complex I cybrids – cell-based, galactose medium, ATP luminescence, primary screen (AID 1645843;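 active = z-score of at least 1.8 in each of two replicates, scored against plate mean and spread of sample wells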;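 note: positive z means more ATP and so rescue of galactose-driven cybrid death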); conditions: complex I mutant cybrid cells, 72 h, stronger effect = higher value
F380Y/beta1 = experiment: BK channel mutant inhibitors and activators – cell-based, U2OS BacMam, thallium flux, beta subunits, selectivity assay, profiling panel (AID 1259406); conditions: U2OS BacMam BK variants, at 30 µM;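 note: initial slope of Thallos dye fluorescence rise after thallium is added; log ratio against the mean of 0.3% DMSO vehicle wells on the same plate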
F380Y/beta4 = experiment: as above; conditions: U2OS BacMam BK variants, at 30 µM
R275C = experiment: as above; conditions: U2OS BacMam BK variants, at 30 µM
R275C/beta1 = experiment: as above; conditions: U2OS BacMam BK variants, at 30 µM
R275C/beta2Delta = experiment: as above; conditions: U2OS BacMam BK variants, at 30 µM
R275C/beta4 = experiment: as above; conditions: U2OS BacMam BK variants, at 30 µM
R275C/Slo1WT/beta2 = experiment: as above; conditions: U2OS BacMam BK variants, at 30 µM
[12] = P. berghei load reduction in hepatocytes – cell-based, HepG2, luciferase luminescence, HepG2 viability, primary screen (AID 624349; in the data active = parasite load remaining mostly below about 12%, no sharp cut-off; inactive = mostly above about 10%;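 note: 100% = mean of DMSO negative control wells on the same plate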); conditions: P. berghei liver stage in HepG2, luciferase luminescence, concentration not given here; parasite load remaining: stronger effect = lower value; viability: measured here: HepG2 viability without parasites

CC(C)(C)NCC(O)c1cc(O)cc(O)c1 (configuration not stated)
inhibition [1]: 10.1% | score [2]: 1.33 | rescue above control [3]: -7.82 | cytochrome c release ratio [4]: 1.15 | inhibition of aggregation [5]: 47.9% | glutamate uptake change [6]: 22.8% | aggregation suppression score [7]: 1.5 | survival [8]: 21.1 (inactive) | fluorescence ratio [9]: 1.05 (inactive) | mean signal [10]: 269 (inactive) | z-score [11]: 0.355 (inactive) and 1.03 (inactive) | log fold change Tl+ flux (F380Y/beta1): -0.0587 (inactive) | log fold change Tl+ flux (F380Y/beta4): -0.0336 (inactive) | log fold change Tl+ flux (R275C): 0.00159 (inactive) | log fold change Tl+ flux (R275C/beta1): -0.00541 (inactive) | log fold change Tl+ flux (R275C/beta2Delta): -0.00466 (inactive) | log fold change Tl+ flux (R275C/beta4): 0.00501 (inactive) | log fold change Tl+ flux (R275C/Slo1WT/beta2): -0.0142 (inactive)

Cc1nc2ccccn2c(=O)c1CCN1CCC(C(=O)c2ccc(F)cc2)CC1
survival [8]: 8.08 (inactive) | fluorescence ratio [9]: 0.95 (inactive) | mean signal [10]: 234 (inactive) | z-score [11]: -1.02 (inactive) and -0.645 (inactive) | log fold change Tl+ flux (F380Y/beta1): 0.0396 (inactive) | log fold change Tl+ flux (F380Y/beta4): 0.0319 (inactive) | log fold change Tl+ flux (R275C): -0.025 (inactive) | log fold change Tl+ flux (R275C/beta1): -0.0266 (inactive) | log fold change Tl+ flux (R275C/beta2Delta): -0.0363 (inactive) | log fold change Tl+ flux (R275C/beta4): -0.0285 (inactive) | log fold change Tl+ flux (R275C/Slo1WT/beta2): 0.00703 (inactive)

CCN(CC)CCNC(=O)c1ccc(N)cc1
inhibition [1]: -1.81% | score [2]: 1.26 | rescue above control [3]: 9.03 | cytochrome c release ratio [4]: 1.74 | inhibition of aggregation [5]: 49.4% | glutamate uptake change [6]: -9.57% | aggregation suppression score [7]: 1.03 | survival [8]: 12.9 (inactive) | mean signal [10]: 241 (inactive) | z-score [11]: 0.47 (inactive) and -0.57 (inactive) and 0.345 (inactive) | log fold change Tl+ flux (F380Y/beta1): 0.0223 (inactive) | log fold change Tl+ flux (F380Y/beta4): 0.0227 (inactive) | log fold change Tl+ flux (R275C): 0.0572 (inactive) | log fold change Tl+ flux (R275C/beta1): -0.0679 (inactive) | log fold change Tl+ flux (R275C/beta2Delta): -0.0122 (inactive) | log fold change Tl+ flux (R275C/beta4): -0.0764 (inactive) | log fold change Tl+ flux (R275C/Slo1WT/beta2): -0.03 (inactive)

Cc1ccc(Cl)c(Nc2ccccc2C(=O)O)c1Cl
inhibition [1]: 12.9% | score [2]: 0.67 | rescue above control [3]: 16.6 | cytochrome c release ratio [4]: 1.42 | inhibition of aggregation [5]: 46.5% | glutamate uptake change [6]: -15.8% | aggregation suppression score [7]: 0.94 | survival [8]: 16.6 (inactive) | fluorescence ratio [9]: 0.6 (active) | mean signal [10]: 249 (inactive) | z-score [11]: 2.05 (inactive) and 0.72 (inactive) | log fold change Tl+ flux (F380Y/beta1): 0.408 (active) | log fold change Tl+ flux (F380Y/beta4): 0.386 (active) | log fold change Tl+ flux (R275C): 0.0346 (inactive) | log fold change Tl+ flux (R275C/beta1): 0.34 (active) | log fold change Tl+ flux (R275C/beta2Delta): 0.336 (active) | log fold change Tl+ flux (R275C/beta4): 0.266 (active) | log fold change Tl+ flux (R275C/Slo1WT/beta2): 0.0371 (inactive)

c1ccc2c(c1)CCCC2C1=NCCN1 (configuration not stated)
inhibition [1]: -4.42% | score [2]: 1.43 | rescue above control [3]: 7.66 | cytochrome c release ratio [4]: 0.63 | inhibition of aggregation [5]: 56.8% | glutamate uptake change [6]: 6.14% | aggregation suppression score [7]: 1.06 | survival [8]: 6 (inactive) | fluorescence ratio [9]: 0.97 (inactive) | mean signal [10]: 221 (inactive) | z-score [11]: 0.18 (inactive) and 0.17 (inactive) | log fold change Tl+ flux (F380Y/beta1): 0.041 (inactive) | log fold change Tl+ flux (F380Y/beta4): 0.00535 (inactive) | log fold change Tl+ flux (R275C): -0.00319 (inactive) | log fold change Tl+ flux (R275C/beta1): -0.00185 (inactive) | log fold change Tl+ flux (R275C/beta2Delta): -0.0361 (inactive) | log fold change Tl+ flux (R275C/beta4): 0.0129 (inactive) | log fold change Tl+ flux (R275C/Slo1WT/beta2): 0.0141 (inactive)

NCC(=O)CCC(=O)O
parasite load remaining [12]: 63.7% (inactive) and 161% (inactive) and 53.4% (inactive) | viability [12]: 95.6% and 83.2% and 165% | fluorescence ratio [9]: 1.05 (inactive) | mean signal [10]: 245 (inactive) | z-score [11]: 0.925 (inactive) | log fold change Tl+ flux (F380Y/beta1): -0.00533 (inactive) | log fold change Tl+ flux (F380Y/beta4): 0.0148 (inactive) | log fold change Tl+ flux (R275C): -0.000596 (inactive) | log fold change Tl+ flux (R275C/beta1): -0.0231 (inactive) | log fold change Tl+ flux (R275C/beta2Delta): -0.0499 (inactive) | log fold change Tl+ flux (R275C/beta4): -0.0959 (inactive) | log fold change Tl+ flux (R275C/Slo1WT/beta2): -0.117 (active)

CCCCNC(=O)NS(=O)(=O)c1ccc(C)cc1
inhibition [1]: -1.59% | score [2]: 1.02 | rescue above control [3]: -3.14 | cytochrome c release ratio [4]: 0.7 | inhibition of aggregation [5]: 52.6% | glutamate uptake change [6]: -18.9% | aggregation suppression score [7]: 0.871 | survival [8]: 25.3 (inactive) | mean signal [10]: 261 (inactive) | z-score [11]: 0.82 (inactive) and -0.58 (inactive) and 0.93 (inactive) | log fold change Tl+ flux (F380Y/beta1): 0.0157 (inactive) | log fold change Tl+ flux (F380Y/beta4): 0.00157 (inactive) | log fold change Tl+ flux (R275C): -0.0266 (inactive) | log fold change Tl+ flux (R275C/beta1): -0.0147 (inactive) | log fold change Tl+ flux (R275C/beta2Delta): 0.0266 (inactive) | log fold change Tl+ flux (R275C/beta4): -0.00534 (inactive) | log fold change Tl+ flux (R275C/Slo1WT/beta2): -0.00827 (inactive)

O=C1NC(=O)C(c2ccccc2)(c2ccccc2)N1
inhibition [1]: 5.01% | score [2]: 1.42 | rescue above control [3]: 6.5 | cytochrome c release ratio [4]: 0.9 | inhibition of aggregation [5]: 62.8% | glutamate uptake change [6]: -8.41% | aggregation suppression score [7]: 1.74 | fluorescence ratio [9]: 1.01 (inactive) | mean signal [10]: 250 (inactive) | z-score [11]: 0.08 (inactive) and 1.09 (inactive) and 0.395 (inactive) | log fold change Tl+ flux (F380Y/beta1): 0.0354 (inactive) | log fold change Tl+ flux (F380Y/beta4): 0.0289 (inactive) | log fold change Tl+ flux (R275C): -0.00405 (inactive) | log fold change Tl+ flux (R275C/beta1): -0.0211 (inactive) | log fold change Tl+ flux (R275C/beta2Delta): 0.0126 (inactive) | log fold change Tl+ flux (R275C/beta4): -0.0221 (inactive) | log fold change Tl+ flux (R275C/Slo1WT/beta2): 0.0271 (inactive)

Cc1onc(-c2c(Cl)cccc2Cl)c1C(=O)N[C@@H]1C(=O)N2[C@@H]1SC(C)(C)[C@@H]2C(=O)O
inhibition [1]: 12.4% | score [2]: 1.26 | rescue above control [3]: 8.15 | cytochrome c release ratio [4]: 1.34 | inhibition of aggregation [5]: 56.3% | glutamate uptake change [6]: -10.2% | aggregation suppression score [7]: 1.09 | survival [8]: 4 (inactive) | fluorescence ratio [9]: 0.97 (inactive) | mean signal [10]: 230 (inactive) | z-score [11]: 0.54 (inactive) | log fold change Tl+ flux (F380Y/beta1): -0.0941 (inactive) | log fold change Tl+ flux (F380Y/beta4): 0.00974 (inactive) | log fold change Tl+ flux (R275C): -0.0255 (inactive) | log fold change Tl+ flux (R275C/beta1): 4.8e-05 (inactive) | log fold change Tl+ flux (R275C/beta2Delta): 0.00693 (inactive) | log fold change Tl+ flux (R275C/beta4): -0.0254 (inactive) | log fold change Tl+ flux (R275C/Slo1WT/beta2): -0.0106 (inactive)

C[C@H](CS)C(=O)N1CCC[C@H]1C(=O)O
inhibition [1]: 11.5% | score [2]: 1.09 | rescue above control [3]: -12.7 | cytochrome c release ratio [4]: 0.82 | inhibition of aggregation [5]: 37.2% | glutamate uptake change [6]: -3.95% | aggregation suppression score [7]: 1.08 | mean signal [10]: 261 (inactive) | z-score [11]: 0.49 (inactive) and 0.465 (inactive) and -0.54 (inactive) | log fold change Tl+ flux (F380Y/beta1): -0.0696 (inactive) | log fold change Tl+ flux (F380Y/beta4): 0.0146 (inactive) | log fold change Tl+ flux (R275C): 0.0445 (inactive) | log fold change Tl+ flux (R275C/beta1): -0.0207 (inactive) | log fold change Tl+ flux (R275C/beta2Delta): 0.0269 (inactive) | log fold change Tl+ flux (R275C/beta4): -0.00777 (inactive) | log fold change Tl+ flux (R275C/Slo1WT/beta2): 0.0231 (inactive)
